In PubChem BioAssay (NCI) one finds growth data, which are given here for 27 compounds.

This is part of a sample that, as a whole, favours compounds with a hit. Of some 83,000 tested, about 20% had one in any assay.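 Method: cells in 96-well plates; compound added at one concentration; 48 h incubation; percent growth measured; values under 10 scored active.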 Values without a mark were called inactive. Activity calls are given as the source filed them.

What all share (test): NCI-60 one-dose screen, 48 h (100 = growth as untreated, 0 = no growth, -100 = all killed)
What all share (settings): 10 µM unless noted

The test system of test [1] is SR leukemia.
Test [2] relates to RPMI-8226 leukemia.
Test [3] concerns OVCAR-8 ovarian.
The subject of test [4] is OVCAR-5 ovarian.
In test [5] the test system is OVCAR-4 ovarian.
Test [6] deals with SK-OV-3 ovarian.
The subject of test [7] is IGROV1 ovarian.
Test [8] has as its system OVCAR-3 ovarian.
Test [9] concerns HS 578T breast.
Test [10] concerns NCI/ADR-RES ovarian.

Turning to `CCOC(=O)c1ccc[nH]1`, the growth in test [1] is 94.8%; in [2], 90.5%; in [3], 95.9%; in [4], 78.9%; in test [5], 95.5%; in test [6] it was 108%. The growth in [7] is 90.6%; in test [8], 115%; in [9], 95%; in test [10], 95.2%.

Turning to `CCN(CC)CCOc1ccc(/C(=C(\C)Cc2ccc(OC)cc2)c2ccc(OC(=O)NCc3ccccc3)cc2)cc1`, the growth in test [1] was -53% (active); in test [2] it was 3.04% (active); in test [3] it was 68.7%; in test [4], 81.9%; in test [5] it was 58%; in test [6], 91.2%. In addition, the growth in [7] is 77.5%; in test [8], 76.1%; in [9] it was 63.2%; in [10] it was 78.7%.

Turning to `N#Cc1c(-c2ccccc2)nc2c(c(-c3ccc(Cl)cc3)nn2-c2ccccc2)c1-c1ccc([N+](=O)[O-])cc1`, the growth in [1] was 63.4%; in [2] it was 101%; in test [3], 98.5%; in test [4], 99.9%; in test [5], 109%; in test [6], 102%. In addition, the growth was 103% in test [7], 126% in [8], 104% in [9] and 101% in test [10].

In the case of `Nc1ccc(Br)cc1C(F)(F)F`, the growth in [1] was 112%; in [2], 115%; in test [3], 100%; in test [4], 94.9%; in [5], 124%; in test [6], 103%. The growth is 114% in test [7], 120% in [8], 113% in test [9] and 106% in test [10].

On to `COc1cc(-c2ccc(-c3ccc(C(=N)N)cc3)s2)cc(OC)c1OC`, for which the growth in [1] was 5.38% (active); in test [2], -22.6% (active); in test [3], 70.7%; in [4], 83%; in test [5] it was 54%; in test [6], 77.9%. Also, the growth in test [7] was 62.6%; in test [8], 46%; in test [9], 34.7%; in [10], 95.4%.

Turning to `CCOC(=O)c1c(C)nc2c(c1N)C(=O)C(=O)N2Cc1ccc(OC)cc1`, the growth in test [1] was 31%; in [2], 20.1%; in test [3] it was 61.6%; in test [4] it was 97.5%; in test [5] it was 46.6%; in test [6], 108%. Further, the growth in test [7] was 82.5%; in test [8] it was 18.2%; in test [9], 79.2%; in test [10] it was 8.45% (active).

Regarding `Fc1ccc(/C=C/[C@@H]2C[C@@H](F)CCO2)cc1`, the growth in test [1] is 61.1%; in [2], 67.6%; in [3], 98.4%; in test [4] it was 89.7%; in test [5] it was 119%; in test [6] it was 102%. Moreover, the growth in test [7] was 103%; in test [8] it was 113%; in [9] it was 84.8%; in [10], 103%.

Take `CN1CCN(c2ccc(NC3=CC(=O)c4ncncc4C3=O)cc2)CC1`: the growth in [1] is -5.62% (active); in test [2], -29.1% (active); in test [3] it was -53.2% (active); in test [4], -92.3% (active); in test [5] it was -99% (active); in [6], -63.7% (active). Also, the growth in [7] was -86.6% (active); in test [8], -58.6% (active); in test [9] it was -19.6% (active); in [10], -20.4% (active).

Turning to `COc1cc2c(c(OC)c1OC)C(=O)CC(c1cccc(C(=O)Nc3ccccc3Br)c1)O2` (stereo not given), the growth in [1] is 64%; in [2], 68.7%; in test [3], 91.8%; in [4] it was 96.5%; in test [5], 70.6%; in test [6], 95.4%. Also, the growth in test [7] was 91.6%; in test [8], 97.6%; in test [9] it was 103%; in [10], 88.8%.

Regarding `N=C(N)c1ccc(OCCSCCOc2ccc(C(=N)N)cc2)cc1`, the growth in test [1] was 73.1%; in test [2], 73.9%; in test [3], 64%; in test [4] it was 77.6%; in test [5] it was 64.7%; in test [6], 82%. Further, the growth in [7] was 93.3%; in test [8], 86.4%; in test [9] it was 85.4%; in test [10], 97.7%.

Take `C=C1C(=O)O[C@H]2[C@H]1CC/C(COC(=O)/C=C\C(=O)NCc1ccc(Cn3c(=O)sn(CCCCl)c3=O)cc1)=C\CC[C@@]1(C)O[C@@H]21`: the growth in test [1] is 66.5%; in test [2], 44.9%; in test [3], 79.9%; in test [4], 82.2%; in test [5] it was 74.9%; in test [6] it was 97.4%. Also, the growth was 58.6% in test [7], 37.4% in [8], 88.8% in [9] and 93.7% in test [10].

With `O=S(O)c1cc(Cl)cc(Cl)c1OCc1ccccc1`, the growth in test [1] was 92.6%; in [2], 93.1%; in test [3] it was 97.6%; in test [4] it was 99%; in test [5] it was 113%; in [6] it was 102%. Further, the growth in test [7] was 109%; in test [8], 107%; in test [9] it was 95.4%; in test [10], 103%.

For the compound `CN(C)CCCn1c2c(c3ccncc3c1=O)C(=O)c1ccccc1-2`, the growth in [1] is -26% (active); in [2] it was -22.7% (active); in test [3] it was 0.796% (active); in test [4] it was 0.243% (active); in test [5] it was -8.01% (active); in test [6] it was 34.8%. For the same compound, the growth was 0.297% (active) in test [7], -12.3% (active) in test [8], 19.8% in test [9] and -23.5% (active) in test [10].

As to `Cc1ccc(S(=O)(=O)c2nc(-c3ccccc3)oc2SCC(N)=O)cc1`, the growth is 94.6% in test [1]; 96.8% in [2]; 111% in test [3]; 86.9% in [4]; 99.6% in [5]; 98.3% in [6]. Also, the growth in test [7] is 101%; in test [8], 94.9%; in test [9] it was 101%; in test [10] it was 99.5%.

`COc1ccc(/C=C(\C(=O)NCc2cccnc2)S(=O)(=O)c2ccccc2)cc1OC`: the growth in [1] is 17.4%; in test [2], 18%; in test [3], 28.3%; in [4] it was 45%; in test [5], 42.1%; in test [6], 81.1%. For the same compound, the growth in [7] is 19.7%; in [8], 19.7%; in test [9], 59.3%; in test [10], 83%.

As to `Cc1nn(-c2ccc([N+](=O)[O-])cc2)c2ncnc(N/N=C/c3ccccc3O)c12`, the growth is 4.55% (active) in test [1]; 1.23% (active) in [2]; 14.5% in test [3]; 55.8% in test [4]; 16.5% in [5]; 3.11% (active) in test [6]. Besides, the growth in [7] is 9.22% (active); in [8], 27.3%; in test [9], 44%; in test [10], 6.28% (active).

As for `C1CCC(N2CN3c4nonc4N4CN(C5CCCCC5)CN5c6nonc6N(C2)C3C45)CC1` (stereo not given), the growth in test [1] was 83.8%; in [2], 81.3%; in [3], 95.5%; in test [4], 102%; in test [5] it was 88.9%; in test [6], 109%. For the same compound, the growth in [7] was 104%; in test [8], 101%; in test [9], 86.6%; in test [10], 93.3%.

Consider `COC(=O)[C@]1(C)CCC[C@]2(C)[C@H]3C[C@@H]4[C@H]5[C@@H]6CC/C(=N\OCC/C(N)=N/O)[C@H]5[C@@]3(CC[C@H]21)CC4(C(C)C)O6`, for which the growth is 5.07% (active) in test [1]; 39.1% in test [2]; 73.2% in test [3]; 93.3% in [4]; 51.6% in [5]; 89.9% in [6]. The growth in [7] was 63.4%; in test [8] it was 53.1%; in test [9], 66.3%; in test [10] it was 32.1%.

Regarding `OC1CSSC1Cn1cnc2c(Nc3ccc(OCc4cccc(F)c4)c(Cl)c3)ncnc21` (stereo not given), the growth is -29.9% (active) in test [1]; -37.5% (active) in [2]; 37.4% in test [3]; 41% in test [4]; 4.03% (active) in [5]; -8.67% (active) in [6]. Besides, the growth in test [7] is 41.4%; in test [8], -70.2% (active); in test [9], 59.2%; in test [10] it was 1.93% (active).

As to `CC(C)C1C2=C(NCCN1C(=O)c1ccncc1)C(C)(C)N(Cc1ccccc1)C2=O` (stereo not given), the growth in [1] was 89.4%; in [2] it was 112%; in test [3] it was 108%; in test [4], 107%; in test [5], 111%; in [6] it was 98.9%. For the same compound, the growth in test [7] was 101%; in test [8], 102%; in [9], 109%; in test [10], 99.4%.

In the case of `Brc1ccc(Nc2nc(Nc3cnc4ccccc4c3)c3[nH]cnc3n2)cc1`, the growth was 63.9% in test [1]; 64.2% in test [2]; 83.9% in [3]; 101% in test [4]; 73.7% in test [5]; 68.2% in test [6]. Further, the growth in [7] is 74.7%; in [8], 60.2%; in test [9], 60.9%; in test [10], 92.4%.

`O=C1/C(=C/c2cccc(Br)c2)COc2ccc(O)cc21`: the growth in test [1] is 4.39% (active); in test [2] it was -27.3% (active); in [3], 54.1%; in [4], 89.8%; in test [5], 83.4%; in [6], 115%. Further, the growth is 78% in [7], 49.1% in test [8], 60.3% in test [9] and 47.6% in test [10].

With `CN1CCOCCN(C)Cc2ccc3ccc(cc3c2)CN(C)CCOCCN(C)Cc2ccc3ccc(cc3c2)C1`, the growth in test [1] was 9.14% (active); in test [2] it was 36.7%; in test [3], 103%; in [4], 134%; in test [5], 78.4%; in [6], 146%. Besides, the growth was 74.8% in test [7], 75.6% in [8], 90.6% in [9] and 83.5% in test [10].

For the compound `O=C(c1ccc(Br)cc1)C(Br)C(c1ccc(Cl)cc1)C(c1ccccc1)[N+](=O)[O-]` (stereo not given), the growth is 103% in [1]; 92.1% in test [2]; 95.3% in test [3]; 108% in test [4]; 81.4% in test [5]; 99.4% in [6]. The growth in [7] is 108%; in test [8], 94.4%; in [9], 87.1%; in [10], 95.6%.

Regarding `O=C(/C=C/c1ccccc1)c1cccc2ccccc12`, the growth in test [1] is 8.29% (active); in test [2] it was 6.78% (active); in test [3] it was 19.9%; in test [4], 103%; in test [5], 41.3%; in test [6], 62.2%. The growth in test [7] was 47.3%; in [8], 22.4%; in test [9] it was 32.1%; in test [10], 24.9%.

With `Cc1cccc(NC(=O)Cn2cc(CN3CCN(c4ccnc5cc(Cl)ccc45)CC3)nn2)c1`, the growth is 78% in test [1]; 63.7% in test [2]; 92.7% in test [3]; 96.8% in test [4]; 78.1% in test [5]; 76.6% in test [6]. Moreover, the growth is 89.1% in test [7], 91.1% in [8], 85.1% in test [9] and 91.3% in test [10].

For the compound `Cc1nc2sc(C(=O)Nc3ccccn3)c(N)c2cc1C(C)O` (stereo not given), the growth in test [1] was 15.2%; in [2], 94.5%; in [3], 92.5%; in test [4], 77.9%; in [5], 81%; in test [6] it was 65.2%. The growth in test [7] was 70.4%; in [8], 76.5%; in test [9], 74.7%; in test [10], 74.2%.
